Structures are written as SMILES. Inconclusive results are not listed. Calls of active or inactive are those of the source. The call rests on the fitted dose curve; in most records, active means well fitted curve in the direction sought with a large enough effect; inconclusive means small, poorly fitted or top-dose-only effect, or another doubt; inactive means no such curve, though single readings can be large; an effect the other way counts as inactive or inconclusive.

A short description of assay [1]: NS1 protein of Zika virus - qHTS assay to identify small molecule inhibitors in human HEK 293 cells (AID 1347053). Further: nearly all actives have a fitted effect of over 55% in size. Further: potency means the concentration at half of the fitted maximal effect. Conditions: HEK293 ZIKV MR766 infection, NS1 TR-FRET, 24 h; series mostly up to 46.1 µM. An outline of the steps:
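Following 20 h seeding, HEK 293 cells took compound, then 1 h later ZIKV MR766 (MOI = 0.5). Incubation ran 24 h at 37 C before TR-FRET detection of NS1; a drop in signal indicates inhibition.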
For orientation: Quantitative high-throughput screening tests each substance at several concentrations.

Assay [2] in a line: qHTS of pediatric cancer cell lines to identify multiple opportunities for drug repurposing: Primary screen for TC32 cells (AID 1347089). Further: nearly all actives have a fitted effect of over 60% in size. Conditions: TC32 Ewing sarcoma viability, CellTiter-Glo luminescence, 48 h; series mostly up to 45.8 µM. In a few lines: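 Measured quantity: luminescence from CellTiter-Glo, reflecting metabolically active TC32 cells following 48 h of compound. Curves came straight from multi-point titrations, with 8 or 11 points in primary and 11 in confirmatory screening.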

The nature of assay [3]: qHTS of pediatric cancer cell lines to identify multiple opportunities for drug repurposing: Primary screen for SJ-GBM2 cells (AID 1347091). Further: potency means the concentration at half of the fitted maximal effect. Conditions: SJ-GBM2 viability, CellTiter-Glo luminescence, 48 h; series mostly up to 46 µM. In a few lines:
(§1)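 Cell viability, CellTiter-Glo luminescence; 500-1,000 cells/well, 8- or 11-point titration, 48 h compound exposure at 37 degrees C, 5% CO2. Controls: DMSO neutral, bortezomib 2.3 µM final as positive.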

Assay [4] can be described thus: qHTS of pediatric cancer cell lines to identify multiple opportunities for drug repurposing: Primary screen for DAOY cells (AID 1347090). Further: nearly all actives have a fitted effect of over 55% in size. Further: potency means the concentration at half of the fitted maximal effect. Conditions: DAOY medulloblastoma viability, CellTiter-Glo luminescence, 48 h; series mostly up to 46 µM. An outline of the steps:
as §1

A short description of assay [5]: qHTS of pediatric cancer cell lines to identify multiple opportunities for drug repurposing: Primary screen for A673 cells (AID 1347092). Further: nearly all actives have a fitted effect of over 45% in size. Further: potency means the concentration at half of the fitted maximal effect. To be noted: A673 Ewing sarcoma viability, CellTiter-Glo ATP luminescence, 48 h; series mostly up to 46 µM. In a few lines: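 Cells are plated, rested 5 h, dosed by pintool, incubated 48 h, then lysed with CellTiter-Glo and read by luminescence. DMSO is the neutral control; bortezomib at 2.3 uM final is the positive control.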

A short description of assay [6]: qHTS of pediatric cancer cell lines to identify multiple opportunities for drug repurposing: Primary screen for SK-N-MC cells (AID 1347093). Further: potency means the concentration at half of the fitted maximal effect. To be noted: SK-N-MC viability, CellTiter-Glo luminescence, 48 h; series mostly up to 46 µM. In a few lines: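 Metabolically active cells were quantified by ATP-dependent luminescence (CellTiter-Glo, 15 min at room temperature) following 48 h treatment. Cells had been plated at 500-1,000 per well and settled for 5 h beforehand.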

Consider `COc1ccc(C2Sc3ccccc3N(CCN(C)C)C(=O)C2OC(C)=O)cc1` (stereo not drawn), for which the Potency entry in assay [1], in assay [2] and in assay [3] was “inactive” throughout.
`O=c1[nH]cnc2c1ncn2[C@H]1CC[C@@H](CO)O1`: the Potency result in assay [1], in assay [2] and in assay [4] was “inactive” each time. In addition, the Potency in assay [5] is 29.6 µM (active); in assay [6], 9.35 µM (active).
Consider `Cc1c[nH]c(C=C2C(=O)Nc3ccccc32)c1CCC(=O)O`, for which the Potency entry in assay [1], in assay [2], in assay [4] and in assay [6] was “inactive” throughout. The Potency in assay [3] was 18.7 µM (active).
Take `CC(C(=O)O)c1ccc(-c2ccccc2)c(F)c1` (stereo not drawn): the Potency result in assay [1], in assay [2] and in assay [3] was “inactive” each time.
As for `CC(=O)Oc1cc2c(s1)CCN(C(C(=O)C1CC1)c1ccccc1F)C2` (stereo not drawn), the Potency entry in assay [1] and in assay [2] was “inactive” each time. Also, the Potency in assay [4] was 1.48 µM (active); in assay [5], 1.48 µM (active); in assay [6], 1.32 µM (active).
As for `CC1(C)CCC[C@@]2(C)[C@@H]1CC[C@@]1(C)OC(=O)C[C@H]21`, the Potency result in assay [1], in assay [2], in assay [4] and in assay [5] was “inactive” each time. The Potency in assay [6] is 8.33 µM (active).
As to `N#CC(=C(N)Sc1ccccc1N)C(C#N)=C(N)Sc1ccccc1N`, the Potency result in assay [1] and in assay [2] was “inactive” throughout. For the same compound, the Potency in assay [4] is 23.5 µM (active); in assay [5] it was 2.35 µM (active); in assay [6] it was 2.96 µM (active).
For `O=C(O)c1ccc(-c2c[nH]c3ncc(-c4ccccc4)cc23)cc1C1CCCC1`, the Potency result in assay [1], in assay [2] and in assay [4] was “inactive” in each case. For the same compound, in assay [6], the Potency is 0.166 µM (active).
Turning to `O=c1cc(-c2ccccc2)oc2cc(O)cc(O)c12`, the Potency entry in assay [1], in assay [2], in assay [4] and in assay [6] was “inactive” throughout.
With `COc1ccc(-c2coc3cc(O)cc(O)c3c2=O)cc1`, the Potency result in assay [1], in assay [2], in assay [4] and in assay [3] was “inactive” throughout. The Potency in assay [6] is 10.5 µM (active).
For `CC(C)(Cc1ccc2ccccc2c1)NC[C@@H](O)COc1cccc(Cl)c1C#N`, the Potency result in assay [1], in assay [2] and in assay [4] was “inactive” each time. For the same compound, the Potency in assay [5] was 14.8 µM (active).
With `CCN(CC)CCOc1ccc(C(=C(Cl)c2ccccc2)c2ccccc2)cc1`, the Potency result in assay [1], in assay [2] and in assay [4] was “inactive” in each case. For the same compound, the Potency in assay [5] was 29.6 µM (active); in assay [6] it was 14.8 µM (active).
Take `O=C1NC(=O)C(=Cc2ccc3c(c2)OC(F)(F)O3)S1`: the Potency result in assay [1] and in assay [2] was “inactive” in each case. For the same compound, the Potency in assay [4] is 23.5 µM (active); in assay [6] it was 3.32 µM (active).
Turning to `CCOC(=O)C1=C(N)Oc2ccc(Br)cc2C1C(C#N)C(=O)OCC` (stereo not drawn), the Potency result in assay [1] and in assay [2] was “inactive” in each case. The Potency in assay [3] was 7.43 µM (active).
In the case of `c1cc(-c2sc(-c3ccncc3)c(-c3ccncc3)c2-c2ccncc2)ccn1`, the Potency entry in assay [1], in assay [2] and in assay [3] was “inactive” in each case. In addition, the Potency in assay [6] was 20.9 µM (active).
With `CN(C[C@@H]1COCCO1)S(=O)(=O)Nc1ccc2ccc3ncc(-c4cnn(C)c4)cc3c(=O)c2c1`, the Potency result in assay [1] and in assay [2] was “inactive” each time. In addition, the Potency was 0.372 µM (active) in assay [3] and 2.96 µM (active) in assay [6].
Regarding `Clc1cc(Cl)cc(CNc2ncncc2-c2ccc3c(c2)OCO3)c1`, the Potency in assay [1] was 18.7 µM (active); in assay [3] it was 18.7 µM (active); in assay [5] it was 14.8 µM (active); in assay [6], 13.2 µM (active). The Potency result in assay [2] was “inactive”.
`N#CC1(c2ccc(NC(=O)c3cccnc3NCc3ccncc3)cc2)CCCC1`: the Potency entry in assay [1], in assay [2], in assay [3], in assay [5] and in assay [6] was “inactive” in each case.
In the case of `Cc1cnc(C(=O)O)c[n+]1[O-]`, the Potency entry in assay [1], in assay [2], in assay [3], in assay [5] and in assay [6] was “inactive” each time.
Turning to `CC(C)n1cnc2c(NCCCCCCNC(=O)OC(C)(C)C)nc(NCCO)nc21`, the Potency entry in assay [1] and in assay [2] was “inactive” in each case. The Potency in assay [5] is 18.7 µM (active).
For the compound `O=C(CCN1CCN(C(=O)OCc2cc(Cl)cc(Cl)c2)CC1)c1ccc2[nH]c(=O)oc2c1`, the Potency result in assay [1], in assay [2], in assay [3] and in assay [6] was “inactive” throughout.
As to `CN(C)c1cc(NC(=O)CNC(C)(C)C)c(O)c2c1C[C@@H]1C[C@H]3[C@H](N(C)C)C(=O)C(C(N)=O)=C(O)[C@@]3(O)C(=O)C1=C2O`, the Potency entry in assay [1], in assay [2], in assay [3] and in assay [6] was “inactive” throughout.
For `CN(C)CCC=C1c2ccccc2COc2ccc(CC(=O)O)cc21`, the Potency entry in assay [1], in assay [2] and in assay [3] was “inactive” throughout. For the same compound, the Potency in assay [5] is 18.7 µM (active).
